# Results reported in paper PMC5540273 (PLoS ONE, 2017).
# How the values were obtained:
# Conditions in all cases: concentration: 1 μM,replicates: in singlicate; n = 1
# [1] = test system: MTOR
# [2] = test system: MUSK
# [3] = test system: MYLK2
# [4] = test system: MYLK4
# [5] = test system: MYLK
# [6] = test system: MYO3A
# [7] = test system: MYO3B
# [8] = test system: T1, NDR1
# T1 construct: gene STK38
# [9] = test system: NDR2
# [10] = test system: NEK10
# 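Further: KINOMEscan kinase panel screen.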
Structure (SMILES),%Inh [1],%Inh [2],%Inh [3],%Inh [4],%Inh [5],%Inh [6],%Inh [7],%Inh [8],%Inh [9],%Inh [10]
N#Cc1cccc(C(=O)NC2CCN(c3ccnc(Nc4ccc(F)cc4)n3)C2)c1 (stereo not shown) [GSK1379708],4%,0%,0%,0%,0%,4%,0%,0%,41%,1%
C[C@@H](Oc1cc(-n2cnc3cc(-c4ccncc4)ccc32)sc1C(N)=O)c1ccccc1Cl [GSK479719],6%,11%,22%,0%,1%,0%,0%,0%,0%,0%
CNC(=O)c1ccccc1Nc1nc(Nc2cccc(CS(C)(=O)=O)c2)ncc1C.O=CO [GSK1520489],2%,69%,18%,99.8%,30%,28%,0%,92.2%,80%,14%
Cc1ccn2nc(-c3ccc(F)cc3)c(-c3ccncc3)c2c1.Cl [GW457859],8%,0%,23%,0%,26%,48%,0%,13%,40%,0%
CSc1nccc(-c2c(-c3ccc(F)cc3)ncn2CCCN2CCOCC2)n1.Cl [SB-217146],35%,0%,0%,0%,5%,21%,8%,42%,26%,14%
CN(c1cccc(CNc2nc(Nc3ccc4c(c3)CC(=O)N4)ncc2C(F)(F)F)c1)S(C)(=O)=O,24%,58%,74%,24%,0%,0%,1%,49%,0%,0%
Cn1cc(-c2cccc3c(N)c(C(N)=O)nnc23)cn1,0%,3%,0%,81%,33%,15%,23%,8%,23%,48%
C[C@@H]1CNc2c(sc3ccc4nc(-c5ccncc5)ccc4c23)C(=O)N1,50%,0%,2%,11%,62%,0%,27%,18%,0%,7%
CC(C)S(=O)(=O)N1CCN(Cc2ccc3c(c2)nc(NC(=O)c2ccsc2)n3C[C@H](O)c2ccccc2)CC1 [GW635815],14%,27%,15%,0%,16%,8%,0%,35%,24%,2%
CC(C(=O)NC1CCN(c2ccnc(Nc3ccc(F)cc3)n2)C1)c1ccc(Cl)cc1 (stereo not shown) [GSK1379713],17%,6%,3%,0%,0%,0%,0%,15%,0%,0%
c1ccc(Oc2ccc(Nc3ccnc4ccc(-c5ccccn5)cc34)cc2)cc1 [GW407034],15%,15%,12%,4%,14%,10%,0%,0%,0%,2%
Cc1cccc(-c2nc(Nc3ccncc3)c3sccc3n2)n1 [GW869641],75%,0%,4%,0%,35%,9%,21%,35%,0%,24%
COc1ccc(Nc2nccc(N3CCC(NC(=O)c4cccc(C#N)c4)C3)n2)cc1 (stereo not shown) [GSK1379730],10%,5%,0%,0%,0%,0%,0%,0%,0%,28%
O=C(NOCC1CC1)c1cc(Br)c(F)c(F)c1Nc1ccc(I)cc1Cl,26%,9%,0%,0%,0%,0%,20%,33%,0%,0%
CN1CCN(CCNc2nc3cc(Oc4ccc(NC(=O)Nc5cc(C(F)(F)F)ccc5F)cc4)ccc3[nH]2)CC1.Cl.Cl [GW768504],0%,97.3%,6%,0%,0%,0%,20%,51%,7%,0%
COc1cccc(C2=C(Nc3cccc(Cl)c3)C(=O)NC2=O)c1 [SB-341556],8%,9%,0%,23%,0%,0%,0%,0%,0%,73%
Cl.Cl.NC[C@H](CC1CCCCC1)NC(=O)c1ccc(-c2ccnc3[nH]ccc23)s1 [GSK1581428],14%,61%,62%,99.9%,66%,0%,0%,95.8%,79%,17%
CCNCC(Cc1ccccc1)NC(=O)c1cc(Br)c(-c2ccnc3[nH]ccc23)s1.Cl.Cl (stereo not shown) [GSK1383280],8%,2%,22%,86%,73%,15%,0%,99.8%,52%,0%
CC(=O)c1c(-c2ccncc2)[nH]c(-c2ccncc2)c1C [GW493036],0%,8%,4%,7%,4%,42%,0%,19%,0%,0%
Cn1ccc2ncnc(Oc3ccc(NC(=O)Nc4ccnc(C(F)(F)F)c4)c(Cl)c3)c21,25%,42%,0%,0%,0%,0%,0%,0%,2%,0%
Cc1ccc(Nc2ccnc(Nc3ccc4c(c3)CS(=O)(=O)C4)n2)cc1O.Cl [GW579362],30%,53%,32%,87%,27%,15%,0%,28%,0%,16%
O=C(Nc1ccc(Oc2ccc3nc(NC(=O)C4CC4)cn3n2)c(F)c1)c1cccn(-c2ccccc2)c1=O,21%,99.5%,0%,0%,0%,0%,0%,3%,0%,0%

Structure (SMILES),%Inh [1],%Inh [2],%Inh [3],%Inh [4],%Inh [5],%Inh [6],%Inh [7],%Inh [8],%Inh [9],%Inh [10]
Cc1ccc(CC(=O)N2CCc3cc(-c4cn(C)c5ncnc(N)c45)ccc32)cc1 [GSK2634758],32%,0%,87%,0%,0%,0%,9%,18%,8%,0%
CC(C)c1nc(-c2cccc(NS(=O)(=O)c3ccccc3)c2)c(-c2ccnc(Nc3ccc4c(c3)CN(C)CC4)n2)s1 [GSK1649598],0%,15%,0%,13%,13%,48%,0%,31%,0%,0%
O=C(Nc1cccc(Oc2ccc3nccn3n2)c1)Nc1cccc(C(F)(F)F)c1,23%,51%,0%,0%,0%,0%,3%,0%,0%,0%
Cc1ccc2c(-c3ccnc(Nc4ccc(C(F)(F)F)cc4)n3)cnn2n1 [GW819776],0%,7%,9%,23%,19%,0%,0%,37%,10%,31%
Cl.Nc1n[nH]c2cc(-c3ccccn3)ccc12 [GSK2189892],0%,0%,5%,29%,18%,0%,0%,0%,0%,2%
Cc1cccc2c(-c3ccncc3)c(-c3ccc(F)cc3)nn12.Cl [GW461487],0%,7%,2%,0%,14%,8%,0%,25%,0%,14%
C[C@@H](Oc1cc(-n2cnc3ccc(-c4ccncc4)cc32)sc1C(N)=O)c1ccccc1Cl [GSK483724],32%,28%,48%,94.9%,13%,0%,0%,10%,0%,12%
Nc1nccc(-c2ccc3c(N)n[nH]c3c2)n1 [GSK1034945],0%,9%,85%,83%,21%,8%,0%,0%,0%,0%
COc1cc(Nc2nccc(N3CCC(NC(=O)c4cccc(C#N)c4)C3)n2)cc(OC)c1OC (stereo not shown) [GSK1379751],0%,0%,0%,4%,0%,46%,0%,0%,0%,6%
O=C(Nc1ccccc1)c1cccc(Oc2ccc3nccn3n2)c1,14%,73%,0%,0%,0%,0%,0%,0%,22%,0%
O=C(Nc1cccc(C(F)(F)F)c1)c1cccc(Oc2ccc3nccn3n2)c1,0%,12%,0%,0%,6%,0%,0%,80%,0%,0%
O=C1NCCc2[nH]c(-c3ccncc3)cc21,0%,34%,20%,5%,33%,7%,–,20%,0%,14%
O=c1[nH]cc(-c2ccc(O)cc2)c2sc(-c3ccncc3)cc12 [GSK1033723],18%,0%,33%,44%,26%,0%,0%,38%,8%,12%
COc1cccc(OC)c1C(=O)Nc1cccc(-c2nn3ccccc3c2-c2ccnc(Nc3cccc(F)c3)n2)c1 [GSK361065],0%,3%,0%,0%,87%,28%,13%,17%,13%,0%
CC(=O)Nc1ccc(-c2cc3ncnc(SCC(=O)O)c3s2)cc1,3%,12%,9%,14%,6%,5%,0%,0%,8%,25%
CCCC(=O)Nc1n[nH]c2ncccc12 [SB-601436],0%,0%,0%,0%,2%,0%,12%,9%,0%,0%
Cn1ccc2ncnc(Oc3ccc(NC(=O)Nc4cncc(C(F)(F)F)c4)c(Cl)c3)c21,7%,95%,0%,0%,0%,0%,0%,0%,0%,11%
COc1cc2c(Nc3ccc(NC(=O)c4ccccc4)cc3)ncnc2cc1OCCCN1CCOCC1 [GSK301329],15%,13%,0%,0%,2%,0%,0%,5%,0%,3%
COc1cccc(CNC(=O)NC2CCN(c3ccnc(Nc4cc(OC)c(OC)c(OC)c4)n3)C2)c1 (stereo not shown) [GSK1379765],31%,83%,11%,9%,20%,27%,0%,15%,0%,14%
CCn1c(-c2nonc2N)nc2cncc(Br)c21 [SB-738004],15%,0%,16%,16%,31%,39%,3%,38%,35%,43%
COC(=O)Nc1nc2cc(Oc3ccc(NC(=O)Nc4cc(C(F)(F)F)ccc4Cl)cc3)ccc2[nH]1.Cl [GW697465],19%,99.2%,6%,0%,0%,11%,0%,8%,0%,13%
CCOC(=O)N1CCC(n2cnc(-c3ccc(F)cc3)c2-c2ccnc(N)n2)CC1 [SB-219952],66%,0%,20%,21%,45%,17%,0%,0%,0%,0%
